Shown are actives, neighbours in structure and some others; about 1.2% of the full set was active somewhere.
SARS 3CLpro inh: SARS-CoV 3CLpro protease inhibition; P0C6X7; recombinant SARS-CoV 3CLpro, quenched FRET peptide cleavage; inhibition, % at 6 µM; 290,000 compounds, 0.14% hits; in the data active means inhibition above about 12%
PrPC surface inh: cell surface PrPC inhibition, primary TR-FRET screen. TR-FRET read-out. inhibition, % at 13.8 µM. 370,000 compounds, 0.43% hits. P04156; in the data active means inhibition above about 24%
PrP UTR inh: inhibition of PrP 5' UTR reporter expression. AID 488862. cell-based PrP 5' UTR mRNA reporter, plate reader. 340,000 compounds, 0.35% hits. inhibition, % (no concentration beside the values); in the data active means inhibition above about 52%
BJeLR viability: kills HRASV12-expressing BJeLR cells. BJeLR (HRASV12) viability, CellTiter-Glo ATP luminescence, 48 h. inhibition, % (no concentration beside the values). 300,000 compounds, 0.17% hits. AID 1554; in the data active means inhibition above about 50%
SSB-PriA inh: K. pneumoniae PriA-SSBct interaction inhibition | AlphaScreen SSBct-PriA binding, biotinylated peptide | inhibition, % at 33 µM | 430,000 compounds, 0.6% hits; in the data active means inhibition mostly above about 37%, no sharp cut-off; inactive means mostly below about 20%
PrPC TRFRET cf: cell surface PrPC inhibition, TR-FRET confirmation; AID 743200; shares compounds with PrPC surface inh; inhibition, % at 13.8 µM; cell surface PrPC level; 1,500 compounds, 65% hits; in the data active means inhibition above about 25%
LD9 tox: LD9 cell cytotoxicity, PrPc inhibitor counter-screen; shares compounds with PrPC surface inh; LD9 cells cytotoxicity, luminescence viability; inhibition, % at 13.8 µM; 1,500 compounds, 29% hits; AID 743201; in the data active means inhibition above about 9.5%
Large screens that a line does not name were inactive (follow-up assays come after a bar, where shown).

c1ccc2[nH]c(CSc3ncnc4c3oc3ccccc34)nc2c1	PrPC surface inh 29 | PrPC TRFRET cf 26 | LD9 tox inactive
COc1ccc2[nH]c(C(=O)Nc3ccc(C)c(F)c3)cc2c1	PrPC surface inh 39.3 | PrPC TRFRET cf 99.0 | LD9 tox inactive
Cc1cccc(N(C(=O)Cn2nnc3ccccc32)C(C(=O)NCc2ccco2)c2ccncc2)c1 (stereo not given)	none
NC(c1csc(NC(=O)Nc2cccc(Cl)c2)n1)C1CCCCC1 (stereo not given)	PrPC surface inh 26 (no result: SARS 3CLpro inh, PrP UTR inh, BJeLR viability, SSB-PriA inh) | PrPC TRFRET cf inactive | LD9 tox inactive
COc1ccccc1N(C(=O)c1ccncc1)c1nc(-c2ccc([N+](=O)[O-])cc2)cs1	PrPC surface inh 26 | PrPC TRFRET cf 38 | LD9 tox inactive
Cc1cccc(C)c1N1Cc2cc(Br)ccc2O[C@@H](C)C1=O	none (no result: SARS 3CLpro inh, PrPC surface inh, PrP UTR inh, BJeLR viability)
O=C(O)c1cc(-c2cccs2)nc2ccc(Br)cc12	PrPC surface inh 40.3 (no result: SSB-PriA inh) | PrPC TRFRET cf 77.9 | LD9 tox inactive
COc1ccc(S(=O)(=O)Nc2ccccn2)cc1	none
O=C(O)C[C@H]1C(=O)NCCN1Cc1ccc(Cl)c(F)c1	none (no result: SARS 3CLpro inh, PrPC surface inh, PrP UTR inh, BJeLR viability)
COC(=O)CSc1nc(-c2ccccc2)nc2ccc(F)cc12	PrPC surface inh 48.7 | PrPC TRFRET cf 107.4 | LD9 tox inactive
CC(=O)Nc1sc2c(c1C#N)CCCCC2	none (no result: BJeLR viability)
Cc1ccc(Cl)cc1NC(=O)C1CC(=O)Nc2ncnn21 (stereo not given)	none
COC(=O)C(C)Oc1ccc(Cc2ncc(C(F)(F)F)cc2Cl)cc1 (stereo not given)	PrPC surface inh 62.1 | PrPC TRFRET cf inactive | LD9 tox inactive
CCOC(=O)CSc1nc(-c2ccccc2)nc2ccccc12	PrPC surface inh 105.1 | PrPC TRFRET cf 115.9 | LD9 tox inactive
COc1cc(C=C2CN(C)C(=O)C2=O)ccc1O	none (no result: SARS 3CLpro inh, PrP UTR inh, BJeLR viability, SSB-PriA inh)
Cc1noc(C)c1S(=O)(=O)N1CCC(c2cc(C(=O)Nc3ccccc3F)n[nH]2)CC1	none (no result: SARS 3CLpro inh, PrPC surface inh, PrP UTR inh, BJeLR viability)
COc1cccc(NC(=O)NC2CCCCN(Cc3ccc(C)cc3)C2=O)c1 (stereo not given)	PrPC surface inh 25.0 (no result: SARS 3CLpro inh, PrP UTR inh, BJeLR viability, SSB-PriA inh) | PrPC TRFRET cf inactive | LD9 tox inactive
Clc1cccc(CSc2nnc(-c3ccncc3)o2)c1	none (no result: SARS 3CLpro inh, PrPC surface inh, PrP UTR inh, BJeLR viability)
O=C(N/N=C/c1ccc(F)cc1)c1ccc(OCc2ccccc2)cc1	none
CCOc1ccc(NC(=O)Nc2nc(-c3ccccc3)c(C)s2)cc1	none (no result: SARS 3CLpro inh, PrPC surface inh, PrP UTR inh, BJeLR viability)
Cc1nn(Cc2ccccc2)c2sc(C(=O)NCc3cccnc3)cc12	PrPC surface inh 24.5 | PrPC TRFRET cf inactive | LD9 tox inactive
O=C(O)c1ccc(NC(=O)C2CC=CCC2C(=O)O)cc1 (stereo not given)	PrPC surface inh 31.4 | PrPC TRFRET cf inactive | LD9 tox inactive
COc1ccc(OC)c2[nH]c(=O)c(CCNC(=S)Nc3cccc(F)c3)cc12	none (no result: SARS 3CLpro inh, PrPC surface inh, PrP UTR inh, BJeLR viability)
Cc1cc(C(=O)NNc2ccc(Cl)cc2)no1	PrPC surface inh 31 | PrPC TRFRET cf 33 | LD9 tox inactive
CC1CC(C)C(=NNC(N)=O)C(C(O)CC2CCC(=O)NC2=O)C1 (stereo not given)	PrPC surface inh 84 (no result: SARS 3CLpro inh, BJeLR viability) | PrPC TRFRET cf 43 | LD9 tox 15
O=S(=O)(NCc1cncc(-c2cccs2)c1)c1cccnc1	none (no result: SARS 3CLpro inh, PrPC surface inh, PrP UTR inh, BJeLR viability)
COc1cccc2cc(C(=O)NCc3sc(-c4ccccc4Cl)nc3C)oc12	none (no result: SARS 3CLpro inh, PrPC surface inh, PrP UTR inh, BJeLR viability)
CCOC(=O)C(C)Sc1nc(-c2ccccc2)nc2ccccc12 (stereo not given)	PrPC surface inh 83.5 | PrPC TRFRET cf 108.6 | LD9 tox inactive
CCOc1ccccc1N1CCN(c2nc3ccccc3nc2C(C#N)C(=O)OC)CC1 (stereo not given)	none
O=C(CSc1nncc2ccccc12)Nc1ccc(F)cc1	PrPC surface inh 37 | PrPC TRFRET cf 48 | LD9 tox inactive
C[C@H]1C[C@@H](C)C(=O)[C@@H]([C@H](O)CC2CC(=O)NC(=O)C2)C1	PrPC surface inh 89 | PrPC TRFRET cf 98 | LD9 tox 32
Cc1ccc(S(=O)(=O)Nc2cccc3cccnc23)cc1	PrPC surface inh 38.9 | PrPC TRFRET cf 71.8 | LD9 tox 82.3
C=CCN1C(=O)C(C)(C)COc2cc(NS(=O)(=O)CCc3ccc(OC)cc3)ccc21	none (no result: SARS 3CLpro inh, PrPC surface inh, PrP UTR inh, BJeLR viability)
O=C(NCc1cc(C2CC2)n(C2CCCC2)n1)c1nc2ccccc2s1	none (no result: SARS 3CLpro inh, PrPC surface inh, PrP UTR inh, BJeLR viability)

High-throughput results deposited in PubChem BioAssay by several laboratories.
